Source: PubChem (several laboratories)
Only some compounds are listed: those with a hit (about 4.6% of all), similar ones and a draw of the others.
ADAM10 inh – inhibits human ADAM10 | O14672 | recombinant ADAM10, EDANS/DABCYL FRET peptide cleavage, 3 h | inhibition, % at 7 µM | 370,000 tested, 0.62% active | AID 720582;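 active means inhibition above a per-campaign cutoff equal to the mean of compounds falling between control-based bounds plus 3 SD, cut at about 20% in these data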;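 further: 0% = DMSO wells while the 100% control is not disclosed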
ADAM17 inh – ADAM17 inhibition, QFRET primary screen; recombinant ADAM17, EDANS/DABCYL FRET peptide cleavage; inhibition, % at 6.95 µM; 370,000 tested, 0.83% active;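 active means inhibition above the mean of compounds lying between control limits plus 3 SD, set per campaign, cut at about 8.5% in these data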;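 further: 0% = DMSO-only wells as the low control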
KLK7 zymogen act – activates the human kallikrein-7 zymogen; activation, % at 7 µM; purified proKLK7, EDANS-DABCYL substrate fluorescence; 100% is mature enzyme control, 0% vehicle; 370,000 tested, 0.9% active; AID 652039;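 active means activation above the mean of all tested compounds plus 3 SD, computed per campaign excluding outliers beyond control limits, cut at about 13% in these data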
Target sequence (P49862 whole entry, looked up): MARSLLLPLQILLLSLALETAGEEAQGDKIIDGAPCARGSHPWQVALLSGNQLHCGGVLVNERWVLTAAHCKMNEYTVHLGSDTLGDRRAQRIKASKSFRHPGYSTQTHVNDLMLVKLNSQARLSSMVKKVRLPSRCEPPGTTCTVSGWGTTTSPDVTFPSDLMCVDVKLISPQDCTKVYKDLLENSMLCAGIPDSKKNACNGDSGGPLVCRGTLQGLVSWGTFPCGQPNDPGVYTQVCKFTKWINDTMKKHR
GRIN3A LBD mod – modulates the human NR3A ligand-binding domain. NR3A LBD differential scanning fluorimetry, Tm shift; 0% = protein alone, 100% = glycine-bound protein. Tm shift relative to glycine control, % at 25 µM. 340,000 tested, 2.5% active. AID 1259313;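 active means melting temperature shift of at least 10% of the positive control shift, at one fixed dose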
FAS-TE inh – inhibitors of human fatty acid synthase thioesterase domain | P49327 | recombinant FAS-TE, OMFH fluorogenic substrate, fluorescence endpoint | inhibition, % at 15 µM | 360,000 tested, 0.67% active;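 active means compounds whose normalised, plate-corrected inhibition of enzyme fluorescence in the single-dose primary screen is 50% or more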;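 further: 0% = DMSO with enzyme and 100% = substrate without enzyme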
Active calls of the source: *; i = inactive; · = not tested or not shown.

SMILES	ADAM10 inh	ADAM17 inh	KLK7 zymogen act	GRIN3A LBD mod	FAS-TE inh
O=C(NC(=S)Nc1ccc(NC(=O)c2ccco2)cc1)c1ccccc1	0	3	0	2	-6
COc1ccccc1C(=O)NNC(=O)CCC(=O)NCc1ccccc1	-2	-3	0	12*	-9
CC(NC(=O)OCc1ccccc1)C(=O)NCC1CCCO1 (centres undefined)	-3	-2	0	-1	-10
COc1cccc(-c2nn(-c3ccc(C)cc3)cc2C(=O)N(C)CC(=O)Nc2cccc(F)c2)c1	20	8	0	13*	27
COc1ccc(Cn2nnnc2C(CC(C)C)N2CCN(c3ccccc3)CC2)cc1 (centres undefined)	-1	-2	0	18*	30
Cc1ccc2nc(CN(C)C(=O)[C@H]3O[C@@H](n4cnc(C(N)=O)n4)[C@H](O)[C@@H]3O)[nH]c2c1	-12	-5	0	·	·
CC(=O)CC[C@@H]1CC[C@]2(CCCN(S(=O)(=O)C3CCCCC3)C2)O1	-6	-1	0	·	·
COc1ccc(S[C@]2(C(=O)N3CCOCC3)CC(=O)N(c3ccc(OC)cc3)[C@@H]2c2ccc(OC)cc2)cc1	8	8	0	·	·
NS(=O)(=O)c1ccc(Nc2ccc3cc(S(=O)(=O)N4CCCCC4)ccc3n2)cc1	i	-364	4	37*	42
CCOc1ccc(-n2c(SCC(=O)Nc3ccc(S(=O)(=O)Nc4cc(C)nc(C)n4)cc3)nnc2-c2ccc(OC)cc2)cc1	1	3	1	·	·
CCOC(=O)[C@]12CCCC=C1N(Cc1ccc(OC)cc1)C(=O)[C@@H]2CC(=O)NCCC(C)C	-2	-1	0	·	·
Oc1ccc(-c2[nH]ncc2-c2ccc(Cl)cc2)c(O)c1	3	7	0	12*	-140
O=C(N/N=C/c1c(O)ccc2ccccc12)c1cccc(C(F)(F)F)c1	-6	0	-1	21*	26
CCOC(=O)[C@@]12CCCC3=C1N(CCC3)C(=O)[C@H]2CC(=O)NCc1cccc(C(F)(F)F)c1	2	-2	0	·	·
COc1ccc(N2CCN(CCCNC(=O)CCc3cccc(F)c3)CC2)cc1	-4	-2	0	·	·
COc1cc(NC(=O)c2cccc(C)c2)ccc1NC(=O)c1cc2ccccc2o1	-15	-3	-21	33*	-3
CCN(Cc1ccccc1)S(=O)(=O)c1ccc(S(=O)(=O)N(Cc2ccccn2)Cc2ccco2)cc1	-1	-4	0	0	-9
CCCCCCCCCS(=O)(=O)N/N=C/c1cccc([N+](=O)[O-])c1	6	2	-1	18*	47
COC(=O)C1=C(C)N(C)C(=NCc2cc(OC)c(OC)c(OC)c2)NC1c1cccc(Cl)c1 (centres undefined)	0	-1	0	·	·
CCN1C(=O)/C(=C\C(=O)c2cccs2)c2cc(Br)ccc21	4	-1	0	32*	10
CCc1cc2c(=O)c(-c3nc4ccccc4n3C)c(COCC(=O)O)oc2cc1OC(=O)C(C)(C)C	-7	-2	0	1	-7
Cn1c(SCC(=O)Nc2ccccc2-c2ccccc2)nnc1-c1ccccc1	-10	1	0	·	·
COc1ccccc1NC(=S)NCc1ccccn1	2	4	0	-3	-5
O=C(Cn1c(-c2ccccc2)noc1=O)NCc1ccccc1	8	8	0	13*	-5
CCc1cccc2c(C(=O)CN3C(=O)C(=O)N(C4CCCC4)C3=O)c[nH]c12	-9	1	0	23*	-2
SMILES	ADAM10 inh	ADAM17 inh	KLK7 zymogen act	GRIN3A LBD mod	FAS-TE inh
Cc1ccc(-n2c(SCC(N)=O)nc3c(c2=O)C2(CCCC2)Cc2ccccc2-3)cc1	0	3	0	13*	28
CC(C)CNC(=O)OCc1cn(Cc2ccccc2C(F)(F)F)nn1	-7	-8	0	·	·
Cc1ccc(-c2cc(C(=O)N/N=C/c3ccccc3O)n[nH]2)o1	-27	-10	-6	31*	10
COC(=O)C1=C(C)N(CC(C)C)C(=S)NC1c1ccc(-c2ccccc2)cc1 (centres undefined)	9	5	0	·	·
O=C(/C=C/c1ccc(S(=O)(=O)N2CCOCC2)cc1)Nc1cc(F)ccc1F	-11	2	0	32*	10
COc1ccc(N(C(=O)CCl)C(C(=O)NCCc2ccccc2)c2cccs2)cc1 (centres undefined)	-7	1	1	10	63*
COc1ccc(C=CC(=O)c2c(N)n(C)c(=O)n(C)c2=O)cc1	-14	-5	1	·	·
Cc1cc(C(=O)N[C@H](c2ccccc2)[C@@]2(C)C[C@@H]2[C@@H](C)C(=O)Nc2ccc3ccccc3c2)n(C)n1	28*	13*	0	-8	20
Nc1nc(SCC(=O)Nc2ccc([N+](=O)[O-])cc2)[nH]c(=O)c1NC(=O)c1ccc(Br)cc1	2	1	0	31*	47
CC(C)C[C@@H]1COc2cc(Br)ccc2S(=O)(=O)N1Cc1cn(CCC2OCCO2)nn1	3	-1	0	·	·
Cc1noc(-c2ccc(C(F)(F)F)cc2)c1NC(=O)Nc1ccc(Cl)cc1	2	1	0	30*	1
COc1ccc(CCNC(=O)CSc2nn(-c3ccccc3)c(=S)s2)cc1OC	3	0	0	19*	-2
CCC1(C(=O)O)NC(c2cc(OC)ccc2O)C2C(=O)N(Cc3ccccc3)C(=O)C21 (centres undefined)	22*	1	-1	0	-5
COCCCN1C(=O)[C@H](CC(=O)NCc2ccc(C)o2)[C@]2(C(=O)OC)CCCCC=C12	-11	-3	0	·	·
O=C(O)CC/C(=C\c1ccc(Cl)c([N+](=O)[O-])c1)c1nc2ccccc2s1	1	-4	0	30*	43
O=S1(=O)C=CCN1Cc1cn(Cc2cccc(Cl)c2)nn1	5	-3	0	·	·
Cc1cc(S(=O)(=O)N2CCCC2C(=O)N2CCOCC2)c(C)cc1Cl (centres undefined)	7	-1	0	58*	-10
CCN(c1ccccc1)S(=O)(=O)c1cccc(C(=O)NCC2(N(C)C)CCCCC2)c1	-6	-1	0	25*	-6
COc1ccc(COC[C@H](C)N2C[C@@H](C)[C@H](CN(C)S(=O)(=O)c3ccc(F)cc3)OCCCC[C@H](C)Oc3ccc(NC(=O)Nc4ccccc4)cc3C2=O)cc1	13	3	·	·	·
COc1ccccc1CN1Cc2ccccc2Oc2ccccc2S1(=O)=O	7	4	0	·	·
COc1cc(/C=C2\N=C(c3ccccc3)OC2=O)ccc1OC(C)=O	4	-5	1	0	0
CC(=O)c1cccc(NC(=O)C(=O)Nc2cccc3ccccc23)c1	9	-4	0	62*	-2
CCCCOC(=O)Nc1ccc(C(=O)OCCC)cc1	9	3	-1	-3	20
Cc1c(C(=O)Nc2nccs2)sc2nc(-c3cccs3)cc(C(F)(F)F)c12	-122	-44	0	28*	7
